A short description of test [1]: ATG_NRF2_ARE_CIS: Attagene CIS-FACTORIAL HepG2 Assay for human Nuclear Factor Erythroid 2 Related Factor 2 (NFR2) response to Antioxidant Response Elements (ARE) (AID 2282992).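 As to AC50: reporter mRNA level measured by RT-PCR and capillary electrophoresis fluorescence.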 To be noted: HepG2 Attagene ARE/NRF2 reporter, transcription factor activity; actives raise or lower the signal. The gist of the method: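 HepG2 cells transiently transfected with multiplexed cis-regulated reporter transcription units measure endogenous transcription factor activity. Reporter mRNA at 24 h is quantified by RT-PCR, fluorescent labelling and capillary electrophoresis, with bidirectional fitting relative to DMSO.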

Test [2] can be described thus: ATG_Oct_MLP_CIS: Attagene CIS-FACTORIAL HepG2 Assay for human Octamer-Binding Transcription Factor (Oct) (AID 2282993). To be noted: HepG2 Attagene cis-factorial Oct reporter, mRNA; actives raise or lower the signal. The gist of the method: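 HepG2 cells transiently transfected with cis-promoter-driven multiplexed reporter transcription units, dosed for 24 h. Reporter mRNA quantified by RT-PCR, fluorescent labelling, HpaI digestion and capillary electrophoresis; bidirectional fits versus DMSO baseline.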

A short description of test [3]: BSK_3C_TissueFactor: BioMAP Diversity Plus: 3C Assay for Tissue Factor Biomarker Activity (AID 2282997). To be noted: BioMAP 3C HUVEC, tissue factor biomarker readout; actives raise or lower the signal. The gist of the method: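 Primary human umbilical vein endothelial cells in the 3C system were exposed to test chemical for 24 h, then Tissue Factor measured by ELISA. Activity was fitted bidirectionally against DMSO as negative control and baseline.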

Test [4] is described as follows: BSK_3C_uPAR: BioMAP Diversity Plus: 3C Assay for Urokinase-type plasminogen activator receptor (uPAR) Biomarker Activity (AID 2282998). To be noted: BioMAP 3C HUVEC, uPAR biomarker ELISA; actives raise or lower the signal. The gist of the method: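 Human umbilical vein endothelial primary cells were exposed to test chemical for 24 h. Cell-surface uPAR was then quantified by ELISA, and responses were fitted bidirectionally against DMSO as negative control and baseline.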

The nature of test [5]: BSK_3C_VCAM1: BioMAP Diversity Plus: 3C Assay for Vascular cell adhesion molecule 1 (VCAM1) Biomarker Activity (AID 2282999). To be noted: BioMAP 3C HUVEC, VCAM1 ELISA, cytokine-stimulated; actives raise or lower the signal. The gist of the method: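 Human umbilical vein endothelial cells (3C system), biomarker read by ELISA 24 h after dosing; bidirectional fit against DMSO baseline. Cytotoxicity tracked by SRB total-protein staining in parallel cultures at biomarker time.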

A short description of test [6]: BSK_4H_Eotaxin3: BioMAP Diversity Plus: 4H Assay for Eotaxin 3 Biomarker Activity (AID 2283000).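 As to outcome: CCL26 protein level quantified by ELISA in parallel with SRB cytotoxicity check.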 To be noted: primary human endothelial cells (HUVEC); actives raise or lower the signal. The gist of the method: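 HUVEC, 24 h post-dose, ELISA for Eotaxin-3/CCL26. Gain or loss of signal fitted bidirectionally vs DMSO baseline.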
In test [7] the target is human Peroxisome Proliferator-activated Receptor alpha (PPARa), PPARA (gene 5465) (UniProt Q07869). As to the kind of experiment: ATG_PPARa_TRANS: Attagene TRANS-FACTORIAL HepG2 Assay for human Peroxisome Proliferator-activated Receptor alpha (PPARa) (AID 2283001; active = hit-call score of the fitted dose curve at least 0.9, where 1 is the maximum;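 as to AC50: potency for gain of reporter signal over DMSO so agonist or activator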). The gist of the method:
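HepG2 cells transiently transfected with multiplexed GAL4-UAS reporters driven by exogenous chimeric NR-Gal4 proteins; reporter mRNA measured after 24 h dosing. Read-out by RT-PCR, 6-FAM labelling, HpaI digestion and capillary electrophoresis; gain of signal versus DMSO.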

For test [8], the target named is Cellular tumor antigen p53 (Homo sapiens) (UniProt P04637). Description: ATG_p53_CIS: Attagene CIS-FACTORIAL HepG2 Assay for human p53 Transcription Factor (AID 2282994). To be noted: HepG2 p53 cis-element reporter, Attagene mRNA; actives raise or lower the signal. The gist of the method:
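HepG2 cells transiently transfected with multiplexed cis-regulated reporter transcription units read endogenous TF activity. After 24 h compound exposure, reporter mRNA was quantified by RT-PCR, fluorescent labelling, HpaI digestion and capillary electrophoresis; bidirectional fits versus DMSO baseline.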

The target of test [9] is human Peroxisome Proliferator-activated Receptor delta (PPARd), PPARD (gene 5467) (UniProt Q03181). Description: ATG_PPARd_TRANS: Attagene TRANS-FACTORIAL HepG2 Assay for human Peroxisome Proliferator-activated Receptor delta (PPARd) (AID 2283002; active = hit-call score of the fitted dose curve at least 0.9, where 1 is the maximum). The gist of the method: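 Read-out: reporter mRNA induction, quantified by fluorescent RT-PCR products resolved by capillary electrophoresis. Human HepG2 liver cells carried transiently transfected Gal4-UAS reporter constructs with chimeric NR-Gal4 fusions. Cells were dosed for 24 h; DMSO served as baseline.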

Records with an inconclusive call do not appear. Calls of active or inactive are those of the source. The calls were made as follows, unless noted: active = hit-call score of the fitted dose curve at least 0.9, where 1 is the maximum; inactive = score below 0.9.

Sequence of Cellular tumor antigen p53 (Homo sapiens) (P04637 whole entry, looked up): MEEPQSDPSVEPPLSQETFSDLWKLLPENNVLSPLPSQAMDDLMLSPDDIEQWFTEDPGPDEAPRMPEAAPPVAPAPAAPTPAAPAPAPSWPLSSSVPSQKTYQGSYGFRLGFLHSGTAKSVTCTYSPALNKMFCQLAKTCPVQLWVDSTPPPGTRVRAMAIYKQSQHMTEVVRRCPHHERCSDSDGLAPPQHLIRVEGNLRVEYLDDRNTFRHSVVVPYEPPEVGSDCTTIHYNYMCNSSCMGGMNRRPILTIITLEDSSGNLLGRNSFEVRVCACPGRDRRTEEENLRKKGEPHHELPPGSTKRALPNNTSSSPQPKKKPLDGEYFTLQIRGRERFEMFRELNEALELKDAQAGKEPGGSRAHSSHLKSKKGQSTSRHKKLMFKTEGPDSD
Sequence of human Peroxisome Proliferator-activated Receptor delta (PPARd), PPARD (gene 5467) (Q03181 whole entry, looked up, the tested form may be a part): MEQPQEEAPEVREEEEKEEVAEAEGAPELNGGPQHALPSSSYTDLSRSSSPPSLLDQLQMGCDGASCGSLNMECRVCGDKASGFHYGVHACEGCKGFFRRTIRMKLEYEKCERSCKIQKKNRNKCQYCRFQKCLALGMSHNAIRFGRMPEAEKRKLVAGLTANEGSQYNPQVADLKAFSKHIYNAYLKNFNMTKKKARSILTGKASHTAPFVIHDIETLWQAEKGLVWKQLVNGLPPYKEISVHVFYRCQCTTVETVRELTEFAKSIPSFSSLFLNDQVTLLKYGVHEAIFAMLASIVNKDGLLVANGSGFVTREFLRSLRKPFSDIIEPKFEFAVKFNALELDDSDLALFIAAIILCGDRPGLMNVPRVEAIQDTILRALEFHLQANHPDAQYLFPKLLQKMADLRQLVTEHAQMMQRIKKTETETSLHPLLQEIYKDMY
Sequence of human Peroxisome Proliferator-activated Receptor alpha (PPARa), PPARA (gene 5465) (Q07869 whole entry, looked up, the tested form may be a part): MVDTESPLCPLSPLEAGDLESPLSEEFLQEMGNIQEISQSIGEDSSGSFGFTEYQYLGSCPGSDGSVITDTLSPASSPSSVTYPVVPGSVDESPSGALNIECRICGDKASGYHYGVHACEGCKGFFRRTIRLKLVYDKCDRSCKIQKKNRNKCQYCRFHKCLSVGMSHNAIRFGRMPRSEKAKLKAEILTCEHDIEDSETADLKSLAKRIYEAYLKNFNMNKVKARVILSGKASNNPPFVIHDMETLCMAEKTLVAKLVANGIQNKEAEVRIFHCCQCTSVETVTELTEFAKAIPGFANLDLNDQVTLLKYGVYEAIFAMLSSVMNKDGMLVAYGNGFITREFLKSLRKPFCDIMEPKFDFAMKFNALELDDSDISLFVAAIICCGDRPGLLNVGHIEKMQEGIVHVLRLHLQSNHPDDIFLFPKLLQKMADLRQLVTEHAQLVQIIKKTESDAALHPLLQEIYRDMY

With `CC(COCC(C)OC(=O)c1ccccc1)OC(=O)c1ccccc1` (stereo unspecified), the result in test [1], in test [2], in test [3], in [4], in [5] and in [6] was inactive. Besides, the outcome in [7] was inactive.

On to `O=C1O[C@H]([C@H](O)CO)C(O)=C1O`, for which the compound was classed as inactive in test [1], in [2], in [8], in test [3], in test [4] and in test [5]. Further, the outcome in test [6] was inactive.

As for `CCCCCCCCCCCCCCOS(=O)(=O)O`, the call in test [1], in test [2], in test [8], in [3], in test [4] and in test [5] was inactive. Further, the outcome in [6] was inactive. Moreover, the concentration at half-maximal activity (AC50) in test [7] was 5.1 µM (active).

For `C/C=C/C=C/C(=O)O`, the compound was classed as inactive in test [1], in test [2], in test [3], in test [4], in [5] and in test [6].

Turning to `O=C(Oc1ccccc1)c1cccc(C(=O)Oc2ccccc2)c1`, the compound was classed as inactive in [1], in [2], in test [3], in test [4], in test [5] and in [6]. Further, the call in [7] and in test [9] was inactive.

With `O=C1NC(=O)C(c2ccccc2)(c2ccccc2)N1`, the call in [1], in test [2], in test [3], in test [4], in test [5] and in [6] was inactive.

For `CC(C)(O)c1ccc(CNC(=O)c2cccnc2Oc2ccc(F)cc2)cc1`, the AC50 in [1] was 40.7 µM (active). Further, the result in test [2], in test [8], in test [3], in test [4], in test [5] and in test [6] was inactive. In addition, the compound was called inactive in test [7] and in test [9].

Turning to `CCc1cc(C2=C(C(=O)O)N(c3ccccc3C(F)(F)F)S(=O)(=O)c3ccccc32)cc2c1OCO2`, the AC50 in [1] was 66.8 µM (active); in test [2], 61 µM (active); in [4], 33.7 µM (active). Moreover, the compound was classed as inactive in test [8], in test [3], in test [5], in test [6] and in [9].

On to `CC(=O)O`, for which the outcome in test [1], in test [2], in test [3], in test [4], in [5] and in [6] was inactive. In addition, in test [7], the outcome was inactive.

On to `CC(C)c1cccc(C(C)C)c1NC(=O)NS(=O)(=O)c1cc(C(C)(C)O)co1`, for which the call in test [1], in test [2], in [8], in [3], in test [4] and in test [5] was inactive. Besides, the outcome in test [6] and in [7] was inactive.

For the compound `COC(=O)[C@H]1[C@H]2C[C@@H]3c4[nH]c5cc(OC)ccc5c4CCN3C[C@H]2C[C@@H](OC(=O)c2cc(OC)c(OC)c(OC)c2)[C@@H]1OC`, the AC50 is 45.5 µM (active) in test [1]; 22.9 µM (active) in [8]; 10.4 µM (active) in [3]; 23.2 µM (active) in test [4]; 11.4 µM (active) in test [5]; 25.7 µM (active) in test [6]. The outcome in test [2], in test [7] and in test [9] was inactive.

On to `CN(C)C(=O)NC1(c2ccccc2)CCN(CC[C@@]2(c3ccc(F)c(F)c3)CN(C(=O)c3ccccc3)CCO2)CC1`, for which the AC50 in [1] is 40.8 µM (active); in test [2] it was 100 µM (active); in test [8] it was 100 µM (active). Further, the result in [3], in test [4], in [5], in [6] and in test [9] was inactive.

Regarding `Cc1cn([C@H]2C=C[C@@H](CO)O2)c(=O)[nH]c1=O`, the compound was called inactive in [1], in test [2], in test [3], in test [4], in test [5] and in [6].

Turning to `NC(=Nc1ccccc1)Nc1ccccc1`, the AC50 was 5.38 µM (active) in test [1], 43.9 µM (active) in test [2], 6.23 µM (active) in test [8] and 6.06 µM (active) in [6]. Besides, the result in [3], in test [4], in [5], in [7] and in [9] was inactive.

On to `O=C(O)CC(O)(CC(=O)O)C(=O)O`, for which the outcome in test [3], in [4], in [5] and in test [6] was inactive.

As for `CC(N)=O`, the result in test [1], in [2], in [3], in [4], in test [5] and in [6] was inactive. Besides, the compound was classed as inactive in test [7].

Regarding `CCCCCCCCCC[N+](C)(C)[O-]`, the compound was called inactive in [1], in test [2], in [8], in test [3], in [4] and in test [5]. In addition, the result in test [6] and in test [9] was inactive.

Regarding `S=c1[nH]c2ccccc2s1`, the results for the AC50 in test [1] and in test [2] were 54.9 µM (active) and 100 µM (active), respectively. In addition, the result in test [8], in test [3], in test [4], in test [5], in test [6] and in test [7] was inactive.

Regarding `CCc1nc(N)nc(N)c1-c1ccc(Cl)cc1`, the AC50 is 2.15 µM (active) in test [1], 138 µM (active) in test [2] and 30.3 µM (active) in test [8]. The result in [3], in test [4], in test [5], in [6], in [7] and in test [9] was inactive.

In the case of `Oc1ccccc1O`, the AC50 in test [1] was 13.1 µM (active); in test [2], 31.1 µM (active); in test [3], 2.96 µM (active); in test [5], 2.17 µM (active). Further, the outcome in [8], in [4], in [6] and in [7] was inactive.

As to `CCCC[C@H]1CN(CC2CCOCC2)C(=O)OC12CCN(C1(C)CCN(C(=O)c3c(C)ncnc3C)CC1)CC2`, the compound was classed as inactive in test [1], in [2], in test [8], in test [3], in test [4] and in [5]. In addition, the outcome in [6] and in [7] was inactive.

Take `NC1CCCCC1`: the compound was called inactive in test [1], in [2], in test [3], in [4], in [5] and in [6]. The compound was classed as inactive in test [7] and in [9].

With `Nc1nc(=S)c2[nH]cnc2[nH]1`, the AC50 in [1] was 2.69 µM (active); in [2], 35.5 µM (active). The outcome in [3], in [4], in test [5], in test [6] and in test [7] was inactive.

In the case of `CC(C)(C)c1ccccc1`, the compound was classed as inactive in [1], in test [2], in test [8], in [3], in test [4] and in test [5]. In addition, the result in test [6] and in test [7] was inactive.

A word on the AC50: it is the concentration giving half of the maximal activity seen.

Values taken from PubChem BioAssay (EPA / NIEHS).
